Laboratory results taken from PubChem BioAssay AID1463 (National Center for Advancing Translational Sciences (NCATS), 2008).
About 2,600 (0.93%) of roughly 280,000 compounds were called active. Inconclusive results (about 8%) are left out. Only a selection was taken, and actives are over-represented in it overall. Unmarked numbers belong to inactive results. The call rests on the fitted dose curve; in most records, active means well fitted curve in the direction sought with a large enough effect; inconclusive means small, poorly fitted or top-dose-only effect; inactive means flat fitted curve, though single readings scatter.

assay: Counterscreen qHTS for Inhibitors of Tau Fibril Formation, Fluorescence Polarization; conditions: tau K18 P301L Alexa594 fluorescence, heparin fibrillization; series mostly up to 57.7 µM; activity change, negative = decrease: at the top concentration; further: nearly all actives have a fitted effect of over 55% in size
How it was run: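 Human tau K18 P301L (15 uM unlabeled, 0.24 uM Alexa 594-labeled) in 100 mM sodium acetate pH 7 with 20 uM heparin, 6 hr at 37 C. ThT 30 uM added, 1 hr ambient; Alexa 594 FP and total fluorescence read at 555/632 nm.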
On the % scale 0 is the no-effect control and ±100 the full control effect; potency means the concentration at half of the fitted maximal effect; tags describe the fitted curve by direction and shape or compound fluorescence and quenching.

SMILES	activity change, negative = decrease	Potency
Cc1cc(Nc2ccccc2)n(C(=O)c2ccc(N)cc2)n1		25.1 µM [quencher] (active)
COc1ccccc1-c1n[nH]c2c1[C@H](C)CC[C@H]2C(C)C	-3.61%	
CCOC(=O)c1ccc2c(c1)N(Cc1cccc(OC)c1)C(=O)c1ccccc1S2(=O)=O	-24.9%	
COc1ccc2nc(Nc3nc(-c4ccncc4)cs3)sc2c1		17.8 µM [quencher] (active)
CCc1ccccc1NC(=O)c1sc2nc3c(cc2c1N)CN(Cc1ccccc1)CC3	-23%	
COc1cc(OC)c(OC)cc1/C=C/c1nc2ccccc2c(=O)n1-c1ccc(Br)c(C)c1	-24.9%	
COc1ccc(Nc2ncc(C(=O)Nc3cc(C)ccc3OC)c3ccccc23)cc1		3.55 µM [quencher] (active)
Cc1nc2c(-c3ccccc3)c(C)nn2c(C)c1CCC(=O)NCCc1ccccc1	-14.9%	
CCc1ccccc1NC(=O)N1CCN(C(=O)c2nsc3ccccc23)CC1	-5.01%	
CCOc1ccccc1N(CC)C(=O)c1cc2ccc3cccnc3c2[nH]1	-12.8%	
NS(=O)(=O)c1ccc(CCNC(=O)Nc2ccc(Cl)cc2)cc1	15.1%	
CCc1nc2ccc(C(=O)N3CCN(c4cc(Cl)ccc4C)CC3)cc2nc1CC	-16.5%	
CCn1cc2nc(SCc3cccc(F)c3)n(CCc3ccccc3)c(=O)c2n1	-19.5%	
COc1ccc(NC(=O)CSc2nc3ccccc3[nH]2)cc1	-24.6%	
CCOc1cc(C2C(C(=O)OC)=C(C)NC3=C2C(=O)c2ccccc23)ccc1O (stereo unspecified)		17.8 µM [quencher] (active)
COc1ccc(NC(=O)c2ccc3nc(C(C)C)oc3c2)cc1OC	-10.9%	
COc1cccc2sc(Nc3nc(C)c(C(C)=O)s3)nc12	-19.8%	
COc1ccc(Nc2ncnc3sc(-c4ccccc4)cc23)c(OC)c1		14.1 µM [quencher] (active)
NNc1nc2c(Cl)cccc2s1		15.8 µM [quencher] (active)
O=C(CCn1ccc2cc(S(=O)(=O)N3CCCC3)ccc21)NCc1cccc(Cl)c1	-25.8%	
O=[N+]([O-])c1cc(Cl)cc(/C=N/NC(=S)Nc2cc(S(=O)(=O)N3CCOCC3)ccc2Cl)c1O		8.91 µM [quencher] (active)
CCCC(=O)Nc1ccc(NC(=O)c2sc3ccccc3c2Cl)cc1	-3.72%	
O=C(Nc1nc(-c2ccc(-c3ccccc3)cc2)cs1)c1cnccn1	-17.8%	
Oc1ccc(/C=N/NC2=NCCCCC2)c(O)c1	-10.3%	
COc1ccccc1CSc1ncc(-c2ccc([N+](=O)[O-])cc2)[nH]1		28.2 µM [quencher] (active)
COc1ccccc1CC(=O)Nc1ccc([N+](=O)[O-])cc1OC	-24.8%	

SMILES	activity change, negative = decrease	Potency
COc1ccc(-c2[nH]ncc2CN(C)Cc2c(C)n[nH]c2C)c(OC)c1	-0.526%	
O=C(CCCN1C(=O)/C(=C/c2ccccc2)SC1=S)Nc1ccc(O)cc1		25.1 µM [quencher] (active)
O=C1c2ccccc2C2=Nc3ccccc3SC(c3ccccc3F)C12 (stereo unspecified)		5.62 µM [quencher] (active)
CCN(CC)c1ccc(/C=N/Nc2nc(C)cc(C)n2)c(O)c1	2.1%	
Clc1ccc(Nc2ncnc3c2nnn3Cc2ccccc2)cc1	-14%	
COc1ccc(NC(=O)Nc2cccc(-c3noc(C)n3)c2)cc1	-19%	
Cc1cccc(NC(=O)c2ccc3nc(C(C)C)oc3c2)c1C	0.976%	
CCCN1CN=C(NS(=O)(=O)c2ccc(NC(C)=O)cc2)NC1	-7.06%	
COc1ccc(/C=N/NC(=O)c2ccc(Cl)cc2)cc1COC(C)=O	-20.2%	
O=C(Nc1c2c(nc3ccccc13)CCCC2)c1ccccc1Br	-1.32%	
COc1ccc(C(=O)NCC(c2ccc(N(C)C)cc2)N2CCc3ccccc32)c(OC)c1 (stereo unspecified)	-24.1%	
CCn1c2ccccc2c2cc(NC(=O)CNC)ccc21	-25.8%	
CN(C)CCCn1c(-c2ccc(Cl)cc2)csc1=Nc1ccccc1	-11.9%	
CC(CCCc1ccccc1)NC(=O)c1nn(-c2ccc(Cl)cc2)nc1CO (stereo unspecified)	-11.8%	
COc1cccc(CC(=O)Nc2ccc(-c3csc(C)n3)cc2)c1	-18.4%	
Cc1ccccc1Nc1nn2c(=O)c3ccc(C(=O)NCCc4ccc(Cl)cc4)cc3nc2s1	-23.6%	
COc1cccc(/C=N\NC(=O)C2=NNC(=O)C2C)c1O (stereo unspecified)	-16%	
CCN1CCN(c2nc(Nc3cc(OC)ccc3OC)nc(Nc3cc(OC)ccc3OC)n2)CC1		28.2 µM [quencher] (active)
Cc1ccc(C(=O)NNC(=O)c2cc3cc4ccccc4nc3s2)cc1	-2.3%	
Cc1cc([N+](=O)[O-])ccc1NC(=O)c1ccc(NC(=O)C(C)C)cc1	-6.04%	
COc1ccccc1NC(=O)CSC1=Nc2ccccc2C2=NC(CC(=O)NCc3cccs3)C(=O)N12 (stereo unspecified)	-7.59%	
CCCCCn1c(=O)[nH]c2cc(C(=O)Nc3cc(C)cc(C)c3)ccc2c1=O	-1.5%	
Cc1cc(C)cc(NC(c2nnc(-c3cccc(F)c3)o2)c2ccc(F)cc2Cl)c1 (stereo unspecified)	-16.8%	
O=C(Nc1ccc(S(=O)(=O)N2CCC(c3nc4ccccc4s3)CC2)cc1)c1ccccc1F	2.89%	
Cc1cc(NS(=O)(=O)c2ccc3oc(=O)c4ncn(C)c4c3c2)ccc1Br	-23.7%	
